# Data reported in PubChem BioAssay (NCI).
# This is part of a sample that, as a whole, favours compounds with a hit. Of some 83,000 tested, about 20% had one in any assay.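 Testing used 96-well plates and a 48-hour single-concentration exposure. Example: -40 means 40% of the starting cells died.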 Active and inactive are the calls of the source. The calls were made as follows: active = growth percent below 10; inactive = the rest.
# System: MDA-MB-468 breast
# Experiment: NCI-60 one-dose screen, 48 h (100 = growth as untreated, 0 = no growth, -100 = all killed)
# Conditions: 10 µM unless noted
row,Structure (SMILES),growth
1,O=c1c2ccccc2nc2n1Cc1nc3ccccc3c(=O)n1C2,90.6% (inactive)
2,CCOC(=O)c1c(Nc2ccccc2)nn2c(-c3ccc(Cl)cc3)ccnc12,65.1% (inactive)
3,CC[C@H](CC[C@@H](C)[C@H]1CC[C@H]2[C@@H]3/C(=C/c4cccnc4)C(=O)C4=CC(=O)CC[C@]4(C)[C@H]3CC[C@]12C)C(C)C,97% (inactive)
4,CSc1nnc2c(=O)n(C)c(=O)n(C)c2n1,108% (inactive)
5,CCN(CC)CCNc1ccc(N=Nc2cnc3ccccc3c2)c2ccccc12,-64.5% (active)
6,C=C(C)[C@@H]1CC[C@]2(C)[C@H](CC=C3[C@@H]4[C@@H](C)[C@H](C)CC[C@]4(C(N)=O)CC[C@]32C)[C@@]1(C)CCC#N,0.182% [100 µM] (active)
7,COc1ccc(/C=N/NC(=O)c2cnn3c2NC(c2ccccc2)C3)cc1OC (stereo not drawn),34.8% (inactive)
8,CC1CCN(C(=O)OCc2nc3nc(Cl)nc(N4CCOCC4)c3[nH]2)CC1,-59.5% (active)
9,O=C(O)c1ccc(-n2cc(/C=N/Nc3ccc(F)cc3)c(-c3cccc(C(F)(F)F)c3)n2)cc1,90.8% (inactive)
10,CCc1c(Nc2ccc(C)cc2)nc(N)[nH]c1=O,94.5% (inactive)
11,O=C(N/N=C/c1ccc(Cl)cc1)c1ccc(Cc2n[nH]c(=O)c3cccnc23)cc1,89.8% (inactive)
12,CCCNNC(=O)/C=C/c1ccc(CNCCc2c(C)[nH]c3ccccc23)cc1,32.8% [2.5 µM] (inactive)
13,COC1=C(OC)C(=O)C(CCCCCCCCCCO)=C(C)C1=O,-34.8% (active)
